# Of roughly 7,900 targets only a part is listed; those with a hit were picked by preference. About 0.6% of all pairs of compound and target were hits. Unmarked numbers belong to inactive results.
# How the values were obtained:
# Experiment in all cases: log2 fold change, soluble protein after heating vs DMSO (PISA); higher = thermal stabilisation; K562 cells, 10 uM, 30 min; active = over 0.2 and 3.5 SD of the protein, either way, in both replicates (recomputed)
# [1] = compound: CC1=C(C=C(C=C1)NC(=O)C2=CC(=CC=C2)C(C)(C)C#N)NC3=CC4=C(C=C3)N=CN(C4=O)C
# Outline: (§1)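 K562 cells at 2×10^6 cells/mL were exposed to 10 μM compound for 30 min, then aliquots were heated for 3 min across 48°C-58°C, pooled, and extracted in PBS containing 0.5% NP-40 at 4°C. The supernatant after 21,000xg for 90 min was taken as soluble protein and measured by TMTpro 16plex LC-MS/MS with channel sums equalised. Thermal stability is reported relative to control samples, with values from duplicates. Fold changes are given on a log2 scale.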
# [2] = compound: CC1=C(C=C(C=C1)NC(=O)C2=CC(=CC=C2)N(C)C)NC(=O)C3=CC=C(C=C3)O
# Outline: as §1
# [3] = compound: CC1=CC=C(C=C1)SC2=C3C=C(SC3=CN=C2)C(=O)N
# Outline: as §1
# [4] = compound: CC1=NC(=CC=C1)C2=C(N=C(N2)C(C)(C)C)C3=CC4=NC=CN=C4C=C3
# Outline: as §1
# Nexturastat A = compound: CCCCN(Cc1ccc(C(=O)NO)cc1)C(=O)Nc1ccccc1 [Nexturastat A]
# Outline: as §1
# vemurafenib = compound: CCCS(=O)(=O)Nc1ccc(F)c(C(=O)c2c[nH]c3ncc(-c4ccc(Cl)cc4)cc23)c1F [vemurafenib]
# Outline: as §1
# [5] = compound: CCCS(=O)(=O)Nc1ccc(F)c(C(=O)c2c[nH]c3ncc(Cl)cc23)c1F
# Outline: as §1
# [6] = compound: CCCc1cc(C)[nH]c(=O)c1CNC(=O)c1cc(-c2ccnc(N3CCN(C)CC3)c2)cc2c1cnn2C(C)C
# Outline: as §1
# givinostat = compound: CCN(CC)Cc1ccc2cc(COC(=O)Nc3ccc(C(=O)NO)cc3)ccc2c1 [givinostat]
# Outline: as §1
# barasertib = compound: CCN(CCCOc1ccc2c(Nc3cc(CC(=O)Nc4cccc(F)c4)[nH]n3)ncnc2c1)CCOP(=O)(O)O [barasertib]
# Outline: as §1
# [7] = compound: CC[C@@H]1C(=O)N(C)c2cnc(Nc3ccc(C(=O)NC4CCN(C)CC4)cc3OC)nc2N1C1CCCC1
# Outline: as §1
# volasertib = compound: CC[C@@H]1C(=O)N(C)c2cnc(Nc3ccc(C(=O)N[C@H]4CC[C@H](N5CCN(CC6CC6)CC5)CC4)cc3OC)nc2N1C(C)C [volasertib]
# Outline: as §1
# [8] = compound: CC[C@H](C)N1C=C(C2=C(C=C(C=C21)C3=CN=C(C=C3)N4CCNCC4)C(=O)NCC5=C(C=C(NC5=O)C)C)C
# Outline: as §1
# epoxomicin = compound: CC[C@H](C)[C@@H](C(=O)N[C@@H]([C@@H](C)O)C(=O)N[C@@H](CC(C)C)C(=O)[C@]1(CO1)C)NC(=O)[C@H]([C@@H](C)CC)N(C)C(=O)C [epoxomicin]
# Outline: as §1
# [9] = compound: CCn1c(C(=O)N(C2CC2)C2CC2)cc2c3c(ncn3C)c(Nc3cc(C)n(C)n3)nc21
# Outline: as §1
# [10] = compound: CCn1cc(-c2ccnc3[nH]c(-c4cccc(CN(C)C)c4)cc23)c(-c2ccc(NC(=O)N(C)C)cc2)n1
# Outline: as §1
# [11] = compound: CN(C)CC(=O)Nc1ccc2[nH]c(=O)c3ccccc3c2c1
# Outline: as §1
# rosiglitazone = compound: CN(CCOC1=CC=C(C=C1)C[C@H]2C(=O)NC(=O)S2)C3=CC=CC=N3 (racemic) [rosiglitazone]
# Outline: as §1
# [12] = compound: CN1C2=C(C3=C1C(=O)N(N=C3)CC4=CC(=CC=C4)N)SC(=C2)S(=O)C
# Outline: as §1
# [13] = compound: CN1CCC(CNc2ccc3ncc(-c4cccc(OC(F)(F)F)c4)n3n2)CC1
# Outline: as §1
# Chain of UniProt Q8N0X7 (Q8N0X7 whole entry, looked up): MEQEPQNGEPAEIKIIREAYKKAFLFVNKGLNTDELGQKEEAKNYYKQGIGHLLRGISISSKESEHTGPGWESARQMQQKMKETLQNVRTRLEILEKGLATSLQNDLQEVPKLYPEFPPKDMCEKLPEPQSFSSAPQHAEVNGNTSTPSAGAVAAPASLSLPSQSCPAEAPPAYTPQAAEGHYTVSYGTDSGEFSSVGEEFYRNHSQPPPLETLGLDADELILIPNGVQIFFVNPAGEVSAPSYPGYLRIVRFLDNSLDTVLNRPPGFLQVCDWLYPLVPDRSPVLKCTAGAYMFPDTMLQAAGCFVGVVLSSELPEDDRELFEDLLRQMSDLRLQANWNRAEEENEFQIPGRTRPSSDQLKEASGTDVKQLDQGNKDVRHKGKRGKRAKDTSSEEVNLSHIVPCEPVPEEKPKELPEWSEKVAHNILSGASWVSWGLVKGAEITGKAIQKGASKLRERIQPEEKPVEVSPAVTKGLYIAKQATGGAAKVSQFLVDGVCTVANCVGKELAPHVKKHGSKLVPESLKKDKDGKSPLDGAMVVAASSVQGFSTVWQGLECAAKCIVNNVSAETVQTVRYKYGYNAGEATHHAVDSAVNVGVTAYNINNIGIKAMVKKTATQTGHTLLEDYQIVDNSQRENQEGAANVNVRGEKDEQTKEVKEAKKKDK
# Chain of UniProt Q86VD7 (Q86VD7 whole entry, looked up): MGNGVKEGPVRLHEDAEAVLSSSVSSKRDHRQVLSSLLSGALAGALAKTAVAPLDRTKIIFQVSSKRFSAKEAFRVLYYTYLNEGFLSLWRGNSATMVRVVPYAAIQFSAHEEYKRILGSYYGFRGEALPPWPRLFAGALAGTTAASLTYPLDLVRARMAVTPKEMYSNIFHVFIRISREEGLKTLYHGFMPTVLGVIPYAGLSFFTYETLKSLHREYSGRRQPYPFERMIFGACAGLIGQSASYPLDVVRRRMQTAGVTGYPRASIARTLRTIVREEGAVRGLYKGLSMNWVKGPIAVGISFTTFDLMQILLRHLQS
# Chain of UniProt Q9BUA3 (Q9BUA3 whole entry, looked up): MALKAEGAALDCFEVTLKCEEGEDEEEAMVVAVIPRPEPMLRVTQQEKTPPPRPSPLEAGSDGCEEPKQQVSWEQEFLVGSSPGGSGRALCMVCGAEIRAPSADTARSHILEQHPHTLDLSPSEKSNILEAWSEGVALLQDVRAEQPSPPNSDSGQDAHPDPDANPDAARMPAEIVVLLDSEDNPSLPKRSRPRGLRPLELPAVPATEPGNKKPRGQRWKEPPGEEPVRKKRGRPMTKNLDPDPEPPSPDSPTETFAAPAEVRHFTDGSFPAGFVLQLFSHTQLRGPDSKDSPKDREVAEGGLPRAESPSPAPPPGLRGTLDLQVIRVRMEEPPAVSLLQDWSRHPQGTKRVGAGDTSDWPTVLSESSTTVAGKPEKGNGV
# Chain of UniProt Q8WXA9 (Q8WXA9 whole entry, looked up): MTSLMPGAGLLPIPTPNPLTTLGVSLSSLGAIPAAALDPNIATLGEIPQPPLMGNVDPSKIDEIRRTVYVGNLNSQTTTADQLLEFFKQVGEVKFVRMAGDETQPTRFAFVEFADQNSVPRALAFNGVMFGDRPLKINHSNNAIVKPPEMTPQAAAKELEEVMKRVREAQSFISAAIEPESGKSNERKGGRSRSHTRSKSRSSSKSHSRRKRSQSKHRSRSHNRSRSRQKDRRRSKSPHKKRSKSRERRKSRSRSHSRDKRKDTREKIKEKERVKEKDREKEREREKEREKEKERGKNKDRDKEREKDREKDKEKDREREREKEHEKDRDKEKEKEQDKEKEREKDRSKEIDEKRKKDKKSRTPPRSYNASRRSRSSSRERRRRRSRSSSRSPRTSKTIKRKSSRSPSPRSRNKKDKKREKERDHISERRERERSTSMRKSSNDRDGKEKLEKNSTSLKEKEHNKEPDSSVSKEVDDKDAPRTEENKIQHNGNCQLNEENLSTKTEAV
# Chain of UniProt Q8NEW0 (Q8NEW0 whole entry, looked up): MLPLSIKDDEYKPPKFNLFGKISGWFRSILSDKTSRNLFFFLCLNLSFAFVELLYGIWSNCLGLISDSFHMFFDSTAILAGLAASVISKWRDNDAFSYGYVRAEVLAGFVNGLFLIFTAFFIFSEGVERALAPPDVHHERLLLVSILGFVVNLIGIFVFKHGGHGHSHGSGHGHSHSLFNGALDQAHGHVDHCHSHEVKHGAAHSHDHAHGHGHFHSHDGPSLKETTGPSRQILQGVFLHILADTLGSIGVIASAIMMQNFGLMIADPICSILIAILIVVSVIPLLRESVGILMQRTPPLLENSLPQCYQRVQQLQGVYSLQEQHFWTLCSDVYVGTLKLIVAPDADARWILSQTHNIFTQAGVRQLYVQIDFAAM
# Chain of UniProt Q9UKI8 (Q9UKI8 whole entry, looked up): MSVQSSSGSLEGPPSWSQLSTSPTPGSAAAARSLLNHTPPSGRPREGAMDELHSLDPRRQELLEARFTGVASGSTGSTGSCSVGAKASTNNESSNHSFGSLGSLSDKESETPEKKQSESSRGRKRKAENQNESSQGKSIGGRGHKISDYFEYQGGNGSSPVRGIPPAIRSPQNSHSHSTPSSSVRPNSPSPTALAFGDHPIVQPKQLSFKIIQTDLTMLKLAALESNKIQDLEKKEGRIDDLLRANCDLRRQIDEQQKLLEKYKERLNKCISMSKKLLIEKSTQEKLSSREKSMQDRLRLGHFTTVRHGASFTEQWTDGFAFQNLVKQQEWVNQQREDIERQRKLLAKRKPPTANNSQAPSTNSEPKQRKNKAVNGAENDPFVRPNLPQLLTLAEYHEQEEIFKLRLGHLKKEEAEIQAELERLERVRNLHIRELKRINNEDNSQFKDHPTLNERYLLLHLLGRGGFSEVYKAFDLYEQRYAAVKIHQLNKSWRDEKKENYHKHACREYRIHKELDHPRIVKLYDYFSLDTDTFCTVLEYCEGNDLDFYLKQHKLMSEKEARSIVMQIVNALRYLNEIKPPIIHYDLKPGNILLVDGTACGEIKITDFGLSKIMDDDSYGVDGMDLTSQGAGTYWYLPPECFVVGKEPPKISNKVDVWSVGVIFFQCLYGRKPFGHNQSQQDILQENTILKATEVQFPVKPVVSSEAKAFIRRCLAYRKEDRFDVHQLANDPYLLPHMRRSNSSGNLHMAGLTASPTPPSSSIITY
# Chain of UniProt Q96CW6 (Q96CW6 whole entry, looked up): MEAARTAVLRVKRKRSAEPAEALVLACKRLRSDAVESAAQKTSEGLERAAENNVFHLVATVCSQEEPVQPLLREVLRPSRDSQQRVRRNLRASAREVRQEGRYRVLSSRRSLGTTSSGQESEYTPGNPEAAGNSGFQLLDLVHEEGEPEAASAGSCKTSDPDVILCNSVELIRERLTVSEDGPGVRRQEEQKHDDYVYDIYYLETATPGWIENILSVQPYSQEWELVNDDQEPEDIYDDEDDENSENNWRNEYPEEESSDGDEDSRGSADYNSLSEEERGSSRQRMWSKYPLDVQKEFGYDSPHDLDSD
# Chain of UniProt Q16594 (Q16594 whole entry, looked up): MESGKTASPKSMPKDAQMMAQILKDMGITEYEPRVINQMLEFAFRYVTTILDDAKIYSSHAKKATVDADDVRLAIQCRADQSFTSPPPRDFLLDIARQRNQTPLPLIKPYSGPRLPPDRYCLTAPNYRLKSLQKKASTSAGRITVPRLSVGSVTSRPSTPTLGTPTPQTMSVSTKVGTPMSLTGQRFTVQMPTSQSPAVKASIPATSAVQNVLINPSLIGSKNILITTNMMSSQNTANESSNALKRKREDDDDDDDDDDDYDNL
# Chain of UniProt O60749 (O60749 whole entry, looked up): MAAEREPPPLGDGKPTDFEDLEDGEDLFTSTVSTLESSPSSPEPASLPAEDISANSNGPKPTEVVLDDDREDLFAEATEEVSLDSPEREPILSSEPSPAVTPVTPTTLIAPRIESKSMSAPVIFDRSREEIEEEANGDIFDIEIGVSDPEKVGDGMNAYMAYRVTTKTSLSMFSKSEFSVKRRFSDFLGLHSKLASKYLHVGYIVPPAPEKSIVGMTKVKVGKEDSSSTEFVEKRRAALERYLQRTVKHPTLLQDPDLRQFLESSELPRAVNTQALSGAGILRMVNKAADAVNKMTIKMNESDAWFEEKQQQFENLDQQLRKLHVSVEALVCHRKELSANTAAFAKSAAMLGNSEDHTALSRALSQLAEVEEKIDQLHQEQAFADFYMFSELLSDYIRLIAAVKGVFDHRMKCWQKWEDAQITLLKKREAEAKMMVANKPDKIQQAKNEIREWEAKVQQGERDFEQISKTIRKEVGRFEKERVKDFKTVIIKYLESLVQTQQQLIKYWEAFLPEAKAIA
# Chain of UniProt Q9UHB9 (Q9UHB9 whole entry, looked up): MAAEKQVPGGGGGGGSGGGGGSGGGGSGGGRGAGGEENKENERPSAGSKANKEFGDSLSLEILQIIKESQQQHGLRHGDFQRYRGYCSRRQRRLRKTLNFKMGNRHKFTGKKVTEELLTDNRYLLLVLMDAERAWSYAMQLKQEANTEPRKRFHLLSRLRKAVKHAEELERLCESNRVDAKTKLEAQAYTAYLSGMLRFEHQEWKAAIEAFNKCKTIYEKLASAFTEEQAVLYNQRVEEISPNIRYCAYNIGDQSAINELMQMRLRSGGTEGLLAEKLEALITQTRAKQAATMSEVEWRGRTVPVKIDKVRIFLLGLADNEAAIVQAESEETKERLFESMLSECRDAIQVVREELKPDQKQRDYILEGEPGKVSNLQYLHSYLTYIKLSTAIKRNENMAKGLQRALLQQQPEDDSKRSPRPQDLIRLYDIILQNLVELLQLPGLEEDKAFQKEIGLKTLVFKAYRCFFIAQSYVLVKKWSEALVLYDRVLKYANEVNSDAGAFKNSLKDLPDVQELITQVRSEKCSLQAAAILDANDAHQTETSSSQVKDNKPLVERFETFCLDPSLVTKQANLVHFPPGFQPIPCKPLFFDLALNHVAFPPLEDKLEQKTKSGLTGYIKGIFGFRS
Target,log2 fold change [1],log2 fold change [2],log2 fold change [3],log2 fold change [4],log2 fold change (Nexturastat A),log2 fold change (vemurafenib),log2 fold change [5],log2 fold change [6],log2 fold change (givinostat),log2 fold change (barasertib),log2 fold change [7],log2 fold change (volasertib),log2 fold change [8],log2 fold change (epoxomicin),log2 fold change [9],log2 fold change [10],log2 fold change [11],log2 fold change (rosiglitazone),log2 fold change [12],log2 fold change [13]
SREK1 isoform 2 (UniProt Q8WXA9),-0.335,-0.083,0,0.045,0.108,0.019,0.096,-0.069,0.062,-0.057,-0.122,-0.22,0.037,-0.021,0.021,-0.098,-0.029,0.015,0.026,-0.035
SNX2 (UniProt O60749),0.009,-0.022,0.02,0.012,0.021,0.013,0.052,-0.036,0.073,0.037,-0.129,-0.053,0.093,0.026,-0.102,-0.08,0.005,0.054,-0.003,-0.332 (active)
SPINDOC (UniProt Q9BUA3),0.157,0.037,-0.074,-0.139,-0.014,0.113,0.11,-0.013,-0.127,0.129,-0.131,-0.178,-0.243,0.071,-0.094,0.105,0.074,-0.041,-0.222,-0.02
SLC30A7 (UniProt Q8NEW0),-0.03,0.003,0.03,-0.072,-0.108,0.072,-0.019,-0.148,0.081,0.032,0.016,-0.074,-0.041,-0.034,-0.007,0.032,0.014,0.053,-0.05,0.091
SPART (UniProt Q8N0X7),0.007,-0.027,0.055,-0.014,0.005,-0.046,0.088,-0.025,0.001,0.037,-0.031,-0.224 (active),-0.005,-0.123,-0.015,0.014,0.069,0.04,-0.035,-0.052
STXBP2 isoform 3 (UniProt Q15833),0,-0.042,0.036,-0.017,0.128,0.155,0.032,0.063,0.125,0.068,-0.015,-0.217,0.138,-0.006,-0.083,-0.025,0.02,0.096,0.116,-0.072
TIAL1 isoform 2 (UniProt Q01085),-0.009,0.015,-0.019,0.08,0.005,0.023,0.002,-0.007,-0.022,-0.021,0.042,-0.042,0.006,0.001,0.01,0.026,-0.056,-0.019,-0.063,-0.03
TLK1 (UniProt Q9UKI8),0.062,-0.009,0.018,0.011,0.012,0.008,0.019,-0.053,0.078,0.079,0.017,-0.088,0.02,-0.018,0.01,-0.054,0.033,0.026,-0.086,-0.037
TAMM41 isoform 3 (UniProt Q96BW9),-0.021,-0.013,0.049,0.056,-0.084,-0.006,0.04,-0.062,0.036,0.046,-0.209,-0.312 (active),-0.004,0.02,-0.02,0.022,0.013,0.005,-0.052,-0.362 (active)
SRP68 (UniProt Q9UHB9),0.028,-0.062,0,0.018,0.125,0.063,0.091,0.064,0.075,0.078,-0.077,-0.487 (active),0.079,0.094,-0.093,-0.024,0.019,0.048,0.133,-0.18
SPG11 (UniProt Q96JI7),-0.384,0.068,-0.063,-0.182,0.359,-0.415,-0.008,-1.21,0.023,0.029,0.155,-0.294,0.017,-0.085,0.019,0.141,-0.216,-0.045,0.367,-1.24 (active)
SLC7A6OS (UniProt Q96CW6),-0.065,-0.033,-0.042,-0.075,-0.031,-0.015,0.013,-0.025,0.017,0.01,-0.027,-0.084,-0.042,0.01,-0.07,-0.038,0.004,-0.06,-0.05,0.055
TAF9 (UniProt Q16594),0.125,-0.007,-0.092,0.018,0,-0.017,-0.097,0.02,0.019,-0.019,-0.028,0.095,-0.029,0.12,0.025,0.034,-0.021,-0.001,0.061,0.077
SLC25A42 (UniProt Q86VD7),-0.007,0.041,0.038,-0.049,-0.021,-0.015,0.089,-0.054,-0.006,0.001,-0.025,0.039,-0.028,0,0.019,0.002,-0.021,0.025,0.022,0.022
STAT6 (UniProt P42226),-0.092,-0.111,0.053,0.015,0.044,0.058,0.082,-0.012,0.078,0.001,-0.196,-0.594 (active),-0.02,-0.074,-0.033,0.1,0.093,0.038,0.018,-0.11
SLK isoform 2 (UniProt Q9H2G2),-0.078,-0.07,0.051,0.02,-0.007,0.03,0.092,0.026,0,0.047,-0.095,-0.161,0.05,0.052,-0.002,-0.271 (active),-0.016,0.041,-0.022,-0.152

# Source: the supplement of paper PMC10849652
